Laboratory results published in PubChem BioAssay AID2315 (National Center for Advancing Translational Sciences (NCATS), 2010).
In all, about 290,000 compounds went through this assay and about 27,000 (9.3%) were called active. The sample as a whole holds a higher share of actives than the screen did. Unmarked numbers belong to inactive results. No stated cut-off is given here; in the data, active means inhibition mostly above about 28% (no sharp cut-off); inactive means mostly below about 43%.

Experiment: A qHTS for Small Molecule Inhibitors of Shiga Toxin; further: 0% is about no effect
Conditions: Vero cells, Shiga toxin protein synthesis inhibition reporter; at 38.7 µM, hits give high values
Work on `Cc1occc1C(=O)Nc1nnc(-c2ccncc2)s1` yielded an inhibition of 28.4%. `NC(=O)C1=C[C@H](c2csc3ccccc23)C[C@H](OCc2ccc(CO)cc2)O1` gave an inhibition of 24%. For `c1ccc(-c2cn3cccnc3n2)cc1`, the inhibition was 58.5% (active). For `CC(C)C[C@@H](CO)N1CCN(Cc2ccc(O)cc2)CCC1=O`, the inhibition was 7.05%. With `O=C(NCCN1CCOCC1)c1ccc2c(c1)N(Cc1ccc(Cl)cc1)CCS2` the inhibition was -14%. Molecule `COc1ccc(CN2CCCC(C(=O)c3ccc(Cl)cc3)C2)cc1Cn1cncn1` (stereo not given) has an inhibition of -2.03%. With `CC(C)=C(NC(=O)c1ccco1)C(=O)NCCc1nc2ccccc2[nH]1` the inhibition was 7.12%. In the case of `N#Cc1c(-c2ccccc2)nc(SCc2cccc(C(F)(F)F)c2)[nH]c1=O`, the inhibition is reported as -1.96%. For `O=C(CSc1ncccn1)NC(=O)NCc1ccccc1`, the inhibition was 34.2%. `Cc1cc(NC(=O)Nc2c[nH]c(=O)[nH]c2=O)ccc1Br` gave an inhibition of -3.83%. With `O=C(Nc1cccc(O)c1)c1ccc(C(=O)c2ccccc2)o1` the inhibition was 88% (active). In the case of `CC1CCN(C(=O)CCc2nnc3ccc(NCc4ccco4)nn23)CC1`, the inhibition is reported as 12.6%. In the case of `O=C(Cc1ccccc1Cl)N1CCN(c2ccccn2)CC1`, the inhibition is reported as 7.93%. Molecule `COc1ccc2cc(C(=O)O)n(CC(=O)c3ccccc3)c2c1` has an inhibition of -10.5%. `COc1ccc2c(c1)c1nc3n(c(=O)c1n2CC(=O)Nc1ccccc1)CCS3` showed an inhibition of 10.6%. With `O=C(CNC(=O)c1ccc(-c2ccccc2)cc1)OCc1ccc(Cl)cc1` the inhibition was -7.89%. Molecule `Cc1cccnc1CCNC(=O)C1CCC(=O)N(Cc2cccc(F)c2)C1` (stereo not given) has an inhibition of -6.16%. For `Cc1ccc(NC(=O)CC(=O)Nc2ccc(C)cc2)cc1`, the inhibition was -2.71%. `COc1ccc(OC)c(C(=O)c2coc3ccc(OC)cc23)c1` showed an inhibition of -7.11%. In the case of `CCc1cc2c(=O)c(-c3ccon3)c(N)oc2cc1OC`, the inhibition is reported as 82.2% (active). With `CN1CCN(C(=O)C(=O)c2cn(CC(=O)N3CCCC3)c3ccccc23)CC1` the inhibition was -13%. In the case of `COc1ccccc1NC(=O)c1ccc(N2CC3CC(C2)c2cccc(=O)n2C3)c(NC(=O)c2cccnc2)c1` (stereo not given), the inhibition is reported as 7.14%. Work on `COc1ccc(NC(=O)N2CCC3(CC2)OCCO3)c(OC)c1` yielded an inhibition of 13.6%. For `Nc1nc(SC23CC4CC(CC(C4)C2)C3)ns1`, the inhibition was 1.53%. For `CN(C)/C=C(/C(=O)c1ccccc1)S(=O)(=O)c1ccc(Cl)cc1`, the inhibition was 13.2%. For `COc1cc(C(C)=O)ccc1OC(=O)CN1C(=O)c2ccccc2C1=O`, the inhibition was -4.18%. `Cc1ccc(OCCOCCOc2ccc(Br)cc2/C=N\NC(=O)c2ccncc2)cc1` gave an inhibition of -5.78%. `O=C(COC(=O)C1CCCCC1)Nc1ccc([N+](=O)[O-])cc1` showed an inhibition of 30.9%. Molecule `O=C(N/C(=C\c1ccc(O)cc1)C(=O)N1CCCCC1)c1ccccc1` has an inhibition of 11.3%. In the case of `COc1ccc(-c2csc(Nc3ccccn3)n2)cc1`, the inhibition is reported as 48% (active). For `COc1ccc(C2=NOC(COC(=O)c3ccc4ccccc4n3)C2)cc1` (stereo not given), the inhibition was 22.8%. Work on `N#Cc1cccc(NC(=O)CN2CCCCCC2)c1` yielded an inhibition of 2.24%. In the case of `CC(c1ccccn1)N(C)C(=O)c1ccc2nc(Cc3cccc(Cl)c3)oc2c1` (stereo not given), the inhibition is reported as 73.2% (active). With `Cc1nc2cc(NCc3cccs3)ccc2n1C` the inhibition was 47.7% (active). `Cn1c(=NC(=O)C2CC2)sc2cc(F)cc(F)c21` gave an inhibition of -1.62%. For `CN(C)C(=O)Oc1ccc2c(c1)O/C(=C\c1ccccc1)C2=O`, the inhibition was 62% (active). With `O=c1c2ccccc2ncn1/N=C/c1ccccc1` the inhibition was 89.3% (active). For `COC(=O)CN1C(=O)[C@H]2[C@@H](/C=C/c3ccccc3)N3C(=O)CN(CC4CC4)C(=O)[C@@]3(Cc3ccccc3)[C@H]2C1=O`, the inhibition was -11.8%. For `COc1ccccc1N1CCN(C(=O)c2cn(-c3ccccc3)nc2-c2cccnc2)CC1`, the inhibition was 39.2% (active). With `CC(=O)c1ccc(N2CCN(C(=O)C3CCN(S(=O)(=O)c4ccc5c(c4)CC(C)N5C(=O)C4CC4)CC3)CC2)cc1` (stereo not given) the inhibition was 22.9%. In the case of `CC(C)C(C(=O)NCc1ccco1)N(CC1CCCO1)C(=O)CNS(=O)(=O)c1ccc(F)cc1` (stereo not given), the inhibition is reported as -0.539%. In the case of `Cc1cccc(CSc2nnc(NC(=O)CSc3nnc(C)s3)s2)c1`, the inhibition is reported as -22%. With `COc1cc(/C=N/NC(=O)Cc2ccccc2)cc(OC)c1OC` the inhibition was -8.46%. For `COc1ccc(NC(=O)c2sccc2SCC#N)cc1`, the inhibition was 52.8% (active). In the case of `C=CCn1c(CNS(=O)(=O)c2ccc(Br)cc2)nnc1SC`, the inhibition is reported as -6.56%. Work on `COC(=O)CCc1ccccc1S(=O)(=O)N(CCC(=O)OC)Cc1ccccc1` yielded an inhibition of -5.55%. For `Cc1ccc2nc(-c3ccc(Br)cc3)cn2c1`, the inhibition was 23.9% (active). `Cc1ccc(S(=O)(=O)N(CC(=O)NCc2ccco2)c2ccccc2C)cc1` showed an inhibition of 9.67%. With `CCc1nn(CCCC(=O)NCc2ccc(C)cc2)c(=O)c2cc3occc3n12` the inhibition was 18.7%. Molecule `Cc1ccc(S(=O)(=O)N2CCN(C(=O)N3CCOCC3)CC2)c(C)c1` has an inhibition of -2.32%. For `Cc1ccc(S(=O)(=O)Nc2ccc3ncccc3c2)cc1`, the inhibition was -8.08%. For `COc1cc(OC)cc(C(=O)NCC(=O)OCc2csc(-c3ccccc3)n2)c1`, the inhibition was 21%. In the case of `C=CCSc1nc2ccccc2[nH]1`, the inhibition is reported as 14.5%. In the case of `O=C(Nc1cccnc1)c1ccc(Cl)c([N+](=O)[O-])c1`, the inhibition is reported as 52.4%. In the case of `CC(=O)N1CCN(CC(=O)Nc2ccc(SC(F)F)cc2)CC1`, the inhibition is reported as -12.2%. Molecule `Cc1nn(CC(=O)Nc2nc3ccccc3s2)c(C)c1[N+](=O)[O-]` has an inhibition of 26.1%. `O=C(O)c1ccc2c(=O)n3c(nc2c1)/C(=C/c1ccc(OC(F)F)cc1OC(F)F)CC3` gave an inhibition of 1.37%. Molecule `COc1cc(CC(=O)Nc2nc(-c3ccc(F)c(F)c3)cs2)cc(OC)c1OC` has an inhibition of -5.98%. In the case of `COc1ccc(CNC(=O)CN(C(=O)c2csnn2)c2cnc3ccccc3c2)cc1`, the inhibition is reported as -8.3%. `Cc1cc(C)n(CCNS(=O)(=O)c2ccc(Cl)cc2)n1` showed an inhibition of -3.35%.
